A selection: hits, their analogues and other compounds. The true share with any hit is near 1.3%.
12-LOX inh – Primary qHTS assay for inhibitors of human arachidonate 12S-lipoxygenase (ALOX12): Round 2; purified 12hLO, xylenol orange hydroperoxide absorbance; Potency, µM (titrated, usually from 108 µM), hits mostly inhibitors; 580,000 tested, 1.1% active
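Purified human 12hLO (150 nM final) in 25 mM Hepes, 0.01% Triton X-100, pH 7.0 was preincubated 15 min at room temperature with compound. Then 40 uM arachidonic acid was added, 30 min. Hydroperoxide was read by Fe-XO absorbance ratio 573/405 nm.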
PTHR1 agonist – qHTS for PTHR1 Agonists: Primary Screen; Parathyroid hormone/parathyroid hormone-related peptide receptor (Homo sapiens), Q03431; HEK293 GP2 PTHR1 cells, GloSensor cAMP luminescence, 1 h; AID 743266, 2014; Potency, µM (highest dose often 115 µM), actives largely listed as activators; 410,000 tested, 0.075% active; note: nearly all actives have a fitted effect of over 55% in size
Target sequence (Q03431 whole entry, looked up): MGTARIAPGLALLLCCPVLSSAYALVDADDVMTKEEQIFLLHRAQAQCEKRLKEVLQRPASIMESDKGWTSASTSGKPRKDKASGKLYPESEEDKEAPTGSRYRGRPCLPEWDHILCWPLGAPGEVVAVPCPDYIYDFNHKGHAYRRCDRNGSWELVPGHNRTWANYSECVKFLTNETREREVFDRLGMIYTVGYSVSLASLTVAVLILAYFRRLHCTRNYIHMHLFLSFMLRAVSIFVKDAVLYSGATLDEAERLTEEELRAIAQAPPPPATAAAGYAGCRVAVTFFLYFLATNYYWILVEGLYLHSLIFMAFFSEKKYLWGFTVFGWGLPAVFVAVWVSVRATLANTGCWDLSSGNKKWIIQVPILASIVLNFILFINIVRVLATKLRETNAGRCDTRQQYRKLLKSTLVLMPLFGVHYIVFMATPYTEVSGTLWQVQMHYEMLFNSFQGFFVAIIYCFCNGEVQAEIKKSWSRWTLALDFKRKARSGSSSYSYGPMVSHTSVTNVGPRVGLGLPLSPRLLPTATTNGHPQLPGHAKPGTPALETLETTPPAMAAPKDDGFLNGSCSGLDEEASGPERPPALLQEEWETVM
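HEK-293-derived GP2 cells expressing PTHR1 and a GloSensor cAMP reporter, 3,000/well, plated overnight, given luciferin plus IBMX (each 0.5 mM as added) for 1 h at 37 °C, then compound for 1 h at 37 °C. Luminescence was read after 15 min at room temperature.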
Giardia kill – Small Molecules that selectively kill Giardia lamblia: qHTS | 340,000 tested, 0.15% active | AID 540267, 2011 | activity change, % at 7.66 µM, hits read low | Giardia lamblia trophozoite viability; in the data active = activity change below about -80%; inconclusive = between about -30% and that limit;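 note: parasites exposed to compound for two days anaerobically before the ATP read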
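Compounds were tested on trophozoites seeded at 100 cells/well and held 48 hrs at 37 deg C anaerobically. An ATP-based luminescent kit measured the remaining live cells.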
miR-21 act – qHTS Assay for Modulators of miRNAs and/orActivators of miR-21; HeLa miR-21 FLuc reporter, luciferase, 48 h; Potency, µM (series often up to 38.3 µM), usual class: activators; 340,000 tested, under 10 active;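 note: miR-21 action dims this reporter so a rising signal means less miR-21 action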
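Using DMEM plus 10% FBS, HeLa miR-21-FLuc cells are incubated with test compounds (final up to about 40uM) for 48 hours; firefly luciferase signal is then imaged following reagent-mediated lysis.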
PINK1 expr mod – A Quantitative High throughput Screen to Identify Chemical Modulators of PINK1 Expression | PINK1 immunofluorescence, high-content cytometry, 24 h | Potency, µM (series often up to 76.6 µM), usual class: activators | 410,000 tested, 0.2% active | AID 624263, 2012; active = well fitted activation curve with a large enough effect; inconclusive = small, poorly fitted or top-dose-only effect; cell line not stated here; note: nearly all actives have a fitted effect of over 65% in size
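A stable cell line was treated with compounds at 5 concentrations for 24 hours, with CCCP as control. PINK1 levels and mitochondrial localization were measured by immunofluorescence with mitochondrial, cell and nuclear markers after fixation, read by laser-scanning cytometry.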
ERG Ets-DNA blk – qHTS for Small Molecule Inhibitors of the ERG Ets/DNA interaction; Potency, µM (doses to about 76.9 µM), actives largely listed as inhibitors; 370,000 tested, 0.028% active; Transcriptional regulator ERG (Homo sapiens), P11308; fluorescence polarization, His-ERG Ets domain / labelled DNA; active = well fitted inhibition curve with a large enough effect in the polarisation, with a control signal flat; inconclusive = small, poorly fitted or top-dose-only effect, or effect the other way, or a change in a side signal; inactive = no such curve, though single readings can be large or run the other way; the % refers to the polarisation;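 note: polarization taken with two DNA probes labelled with fluorescein and Texas red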
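His-tagged ERG Ets domain (1 uM in the protein solution; 300mM KCl, 50mM Tris-HCl, 1mM EDTA, 1mM DTT, pH 7.5) received compound, then a probe mix of 5 nM fluorescein-DNA and 100nM Texas-615-DNA. Fluorescence polarization was read for both dyes.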
Large screens that a line does not name were inactive. Unless noted, calls come from the whole dose curve; as a rule, active = well fitted curve in the direction sought with a large enough effect; inconclusive = small, poorly fitted or top-dose-only effect, or another doubt; inactive = no such curve, though single readings can be large; an effect the other way counts as inactive or inconclusive.

COc1cc(C2NC(=S)NC3=C2CCc2ccccc23)cc(OC)c1OC (stereo not given)	12-LOX inh inconclusive
COc1ccc2c(c1OC)C(=O)N(c1cccc(C)c1)C2	Giardia kill inconclusive
O=c1[nH]c2ccc(Br)cc2c(-c2ccccc2)c1CN1CCCCC1	12-LOX inh 22µM (no result: PTHR1 agonist, Giardia kill, miR-21 act, PINK1 expr mod, ERG Ets-DNA blk)
CC(=O)C1=C(C)N(Cc2ccc(F)cc2)C(=S)NC1c1cccc(Br)c1 (stereo not given)	12-LOX inh 40µM (no result: PTHR1 agonist, Giardia kill, miR-21 act, PINK1 expr mod, ERG Ets-DNA blk)
O=C(O)c1ccc(N/N=C/c2cc3cc4c(cc3nc2Cl)OCCO4)cc1	Giardia kill -88
NC(=S)NN=C1c2ccccc2-c2cc(Br)ccc21	12-LOX inh 40µM (no result: miR-21 act)
S=C(Nc1ccccc1)Nc1nc2ccccc2n1CCOc1ccccc1	12-LOX inh inconclusive
O=C(C1=C(O)C(=O)N(c2ncccn2)C1c1ccc(Cl)c(Cl)c1)c1ccco1 (stereo not given)	12-LOX inh 2µM (no result: ERG Ets-DNA blk)
C=C(C)CNC(=S)NN=C1c2ccccc2-c2ccccc21	none (no result: 12-LOX inh)
CC(C)CC(=O)Nc1c(C(=O)N2CCN(c3ccccc3)CC2)oc2ccccc12	none (no result: Giardia kill)
CCN1C(=O)[C@@H]2[C@@H](c3ccc(-c4ccc5c(c4)OCO5)c(OC)c3)N3CCC[C@@]3(C(=O)OC)[C@@H]2C1=O	12-LOX inh 11µM (no result: miR-21 act)
Cc1noc2nc(C(C)C)cc(C(=O)NC3CCCc4c3[nH]c3ccccc43)c12 (stereo not given)	12-LOX inh 32µM (no result: PTHR1 agonist, Giardia kill, miR-21 act, PINK1 expr mod, ERG Ets-DNA blk)
S=C(NCCCN1CCOCC1)NN=C1c2ccccc2-c2ccccc21	12-LOX inh 45µM (no result: Giardia kill, miR-21 act, ERG Ets-DNA blk)
CC(=O)C1=C(C)N(Cc2ccc(Cl)cc2)C(=S)NC1c1ccc(Cl)cc1 (stereo not given)	12-LOX inh 45µM (no result: PTHR1 agonist, Giardia kill, miR-21 act, PINK1 expr mod, ERG Ets-DNA blk)
Cc1cc(C)cc(C(=O)n2cnnc2N)c1	none
C[C@H](N)c1nnc(SCc2ccc(Cl)cc2Cl)o1	none
Cc1nn(Cc2ccc(Cl)cc2)c2sc(C(=O)N3CCN(CC(=O)N4CCCC4)CC3)cc12	none (no result: PTHR1 agonist, Giardia kill, miR-21 act, PINK1 expr mod, ERG Ets-DNA blk)
COc1ccc2c(c1OC)C(=O)N(c1cccc(C(F)(F)F)c1)C2	PINK1 expr mod 3.2µM
Nc1cccc2nc3ccccc3cc12	miR-21 act inconclusive, ERG Ets-DNA blk inconclusive (no result: 12-LOX inh)
NNc1cc(Cl)c(Cl)cc1Cl	12-LOX inh 7.1µM (no result: PTHR1 agonist, Giardia kill, miR-21 act, PINK1 expr mod, ERG Ets-DNA blk)
Cc1ccc(/C=C(\C#N)C(=O)NCCN2CCOCC2)cc1	none
CCS(=O)(=O)c1cc([N+](=O)[O-])c(Sc2ccccc2NC(C)=O)s1	12-LOX inh 14µM
Cc1ccc(Nc2nnc(SCC(=O)c3ccc(O)cc3O)s2)cc1	12-LOX inh 45µM
S=C1NC2=C(CCCC2=C2SCCCS2)C(c2ccccc2)N1 (stereo not given)	12-LOX inh 14µM
Fc1ccc(NC(=S)NCCc2ccccc2)c(F)c1F	none (no result: PINK1 expr mod, ERG Ets-DNA blk)
Fc1cccc(Cl)c1C1NC(=S)NC2=C1CCc1ccccc12 (stereo not given)	12-LOX inh 40µM (no result: PTHR1 agonist, Giardia kill, miR-21 act, PINK1 expr mod, ERG Ets-DNA blk)
O=C(c1ccc(F)cc1Cl)N1CCC2(CC1)NC(=O)N(Cc1ccccc1)C2=O	none (no result: PTHR1 agonist, Giardia kill, miR-21 act, PINK1 expr mod, ERG Ets-DNA blk)
OC(CC#CCN1CCN(CC#CCC(O)(c2ccccc2)c2ccccc2)CC1)(c1ccccc1)c1ccccc1	12-LOX inh 11µM (no result: PTHR1 agonist, Giardia kill, miR-21 act, PINK1 expr mod, ERG Ets-DNA blk)
S=C(NCCc1ccccc1)Nc1ccc(Cl)cc1NC(=S)NCCc1ccccc1	12-LOX inh 18µM (no result: PTHR1 agonist, Giardia kill, miR-21 act, PINK1 expr mod, ERG Ets-DNA blk)

Bioassay records from PubChem BioAssay.
